{"source": "PubChem BioAssay (EPA / NIEHS)", "key": {"[1]": {"target": "human Esterase Plasma (ES), BCHE (gene 590) (UniProt P06276)", "sequence (P06276 whole entry, looked up)": "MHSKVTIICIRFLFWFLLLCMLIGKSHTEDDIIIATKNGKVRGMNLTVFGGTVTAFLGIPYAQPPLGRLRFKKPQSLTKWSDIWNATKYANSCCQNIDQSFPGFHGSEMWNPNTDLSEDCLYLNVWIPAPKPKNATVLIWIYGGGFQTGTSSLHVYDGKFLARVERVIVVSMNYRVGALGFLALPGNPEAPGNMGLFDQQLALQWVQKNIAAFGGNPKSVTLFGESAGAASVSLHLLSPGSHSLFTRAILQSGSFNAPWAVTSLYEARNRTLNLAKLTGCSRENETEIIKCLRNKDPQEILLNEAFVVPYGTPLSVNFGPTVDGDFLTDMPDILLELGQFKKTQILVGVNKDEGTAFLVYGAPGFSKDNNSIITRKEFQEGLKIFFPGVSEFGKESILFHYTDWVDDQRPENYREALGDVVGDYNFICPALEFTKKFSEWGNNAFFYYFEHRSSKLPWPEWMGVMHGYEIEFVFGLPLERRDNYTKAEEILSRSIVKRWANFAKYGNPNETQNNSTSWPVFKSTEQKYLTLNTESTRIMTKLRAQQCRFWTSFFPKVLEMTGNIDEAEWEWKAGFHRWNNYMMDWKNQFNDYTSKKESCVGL", "assay": "NVS_ENZ_hES: NovaScreen (NVS) Enzymatic Assay for human Esterase Plasma (ES) (AID 2283157)", "summary_of_the_method": "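Screening ran at 25 uM in duplicate, followed by singleton concentration series reaching 50 uM for actives. Human plasma protein, colorimetric detection, 0.25 h exposure, DMSO negative control.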"}, "[2]": {"target": "human Colony Stimulating Factor 1 Receptor (CSF1R), CSF1R (gene 1436) (UniProt P07333)", "sequence (P07333 whole entry, looked up)": "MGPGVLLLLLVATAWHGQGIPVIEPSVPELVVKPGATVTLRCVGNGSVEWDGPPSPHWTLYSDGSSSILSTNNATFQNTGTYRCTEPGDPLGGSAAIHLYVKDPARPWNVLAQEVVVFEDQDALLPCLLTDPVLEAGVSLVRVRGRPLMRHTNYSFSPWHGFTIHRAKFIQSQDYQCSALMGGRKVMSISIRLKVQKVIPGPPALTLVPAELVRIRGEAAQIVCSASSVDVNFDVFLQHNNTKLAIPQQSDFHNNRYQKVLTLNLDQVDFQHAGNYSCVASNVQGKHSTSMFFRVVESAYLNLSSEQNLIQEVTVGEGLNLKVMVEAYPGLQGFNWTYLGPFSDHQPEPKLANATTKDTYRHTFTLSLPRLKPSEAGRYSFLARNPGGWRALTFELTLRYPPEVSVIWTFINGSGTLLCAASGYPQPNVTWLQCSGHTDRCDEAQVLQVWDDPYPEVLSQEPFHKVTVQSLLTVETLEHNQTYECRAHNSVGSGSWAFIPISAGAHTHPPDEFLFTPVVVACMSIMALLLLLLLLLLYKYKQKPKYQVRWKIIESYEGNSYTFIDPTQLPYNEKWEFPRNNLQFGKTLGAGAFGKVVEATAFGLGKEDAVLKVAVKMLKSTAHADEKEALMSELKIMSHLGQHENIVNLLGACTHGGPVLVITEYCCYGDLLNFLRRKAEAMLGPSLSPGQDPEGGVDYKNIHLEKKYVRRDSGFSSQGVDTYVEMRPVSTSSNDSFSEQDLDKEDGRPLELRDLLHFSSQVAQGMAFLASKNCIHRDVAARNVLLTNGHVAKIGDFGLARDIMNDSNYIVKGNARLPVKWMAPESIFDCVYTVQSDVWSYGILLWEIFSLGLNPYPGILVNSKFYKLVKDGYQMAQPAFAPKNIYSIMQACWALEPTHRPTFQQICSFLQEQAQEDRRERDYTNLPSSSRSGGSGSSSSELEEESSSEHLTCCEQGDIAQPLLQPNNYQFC", "assay": "NVS_ENZ_hCSF1R: NovaScreen (NVS) Enzymatic Assay for human Colony Stimulating Factor 1 Receptor (CSF1R) (AID 2283150)", "summary_of_the_method": "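Compounds screened in duplicate at 25 uM, then concentration-response (top 50 uM) for those passing threshold such as 30% inhibition; recombinant CSF1R activity measured 1 h post-dosing via fluorescent substrate/product mobility-shift separation, loss of signal versus DMSO.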"}, "[3]": {"target": "human FYN Proto-Oncogene, Src family Tyrosine Kinase (Fyn), FYN (gene 2534) (UniProt P06241)", "sequence (P06241 whole entry, looked up)": "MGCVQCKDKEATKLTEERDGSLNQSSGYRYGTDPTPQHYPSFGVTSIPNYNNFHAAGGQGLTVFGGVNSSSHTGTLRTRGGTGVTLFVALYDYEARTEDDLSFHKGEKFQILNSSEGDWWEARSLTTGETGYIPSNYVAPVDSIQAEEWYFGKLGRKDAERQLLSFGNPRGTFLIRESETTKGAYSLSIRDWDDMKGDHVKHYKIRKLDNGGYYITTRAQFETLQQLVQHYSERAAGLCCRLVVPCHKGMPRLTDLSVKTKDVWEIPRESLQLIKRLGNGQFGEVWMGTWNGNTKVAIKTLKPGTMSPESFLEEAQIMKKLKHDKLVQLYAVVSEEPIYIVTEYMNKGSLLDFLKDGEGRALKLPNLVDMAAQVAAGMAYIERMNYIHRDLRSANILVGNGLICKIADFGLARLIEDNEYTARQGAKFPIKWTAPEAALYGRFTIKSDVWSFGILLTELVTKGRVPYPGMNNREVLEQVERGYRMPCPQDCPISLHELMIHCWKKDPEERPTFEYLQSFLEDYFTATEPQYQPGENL", "assay": "NVS_ENZ_hFyn: NovaScreen (NVS) Enzymatic Assay for human FYN Proto-Oncogene, Src family Tyrosine Kinase (Fyn) (AID 2283161)", "summary_of_the_method": "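Cell-free kinase activity read by fluorescence after mobility-shift separation of substrate and product, 1 h post-dose. Initial single concentration 25 uM in duplicate, then concentration-response follow-up; DMSO baseline.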"}, "[4]": {"target": "human c-Jun N-terminal Kinases (JNK2), MAPK9 (gene 5601) (UniProt P45984)", "sequence (P45984 whole entry, looked up)": "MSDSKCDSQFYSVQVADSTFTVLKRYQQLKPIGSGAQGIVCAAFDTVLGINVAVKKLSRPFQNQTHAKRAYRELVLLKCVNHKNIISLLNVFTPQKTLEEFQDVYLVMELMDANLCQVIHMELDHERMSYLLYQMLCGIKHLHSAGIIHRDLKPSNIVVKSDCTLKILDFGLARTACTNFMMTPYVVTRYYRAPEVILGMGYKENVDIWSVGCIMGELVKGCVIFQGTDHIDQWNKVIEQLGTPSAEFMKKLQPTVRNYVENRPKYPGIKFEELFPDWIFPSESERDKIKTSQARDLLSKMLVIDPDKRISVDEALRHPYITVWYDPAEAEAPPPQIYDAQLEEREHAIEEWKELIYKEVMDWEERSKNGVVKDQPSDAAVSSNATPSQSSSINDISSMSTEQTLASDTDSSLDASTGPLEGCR", "assay": "NVS_ENZ_hJNK2: NovaScreen (NVS) Enzymatic Assay for human c-Jun N-terminal Kinases (JNK2) (AID 2283171)", "procedure": "NVS_ENZ_hJNK2 is a biochemical, single-readout assay that uses extracted gene-proteins in a cell-free assay. Measurements were taken 1 hour after chemical dosing in a 384-well plate.NVS_ENZ_hJNK2 is one of one assay component(s) measured or calculated from the NVS_ENZ_hJNK2 assay. It is designed to make measurements of enzyme activity, a form of enzyme reporter, as detected with fluorescence intensity signals by Fluorescence and electrophoretic mobility shift technology.Data from the assay component NVS_ENZ_hJNK2 was analyzed into 1 assay endpoint. This assay endpoint, NVS_ENZ_hJNK2, was analyzed in the positive analysis fitting direction relative to DMSO as the negative control and baseline of activity. Using a type of enzyme reporter, loss-of-signal activity can be used to understand changes in the enzymatic activity as they relate to the gene MAPK9. Furthermore, this assay endpoint can be referred to as a primary readout, because this assay has produced multiple assay endpoints where this one serves a enzymatic activity function. To generalize the intended target to other relatable targets, this assay endpoint is annotated to the kinase intended target family, where the subfamily is serine/threonine kinase. […]"}, "[5]": {"target": "human Dual Specificity Protein Phosphatase 3 (DUSP3), DUSP3 (gene 1845) (UniProt P51452)", "sequence (P51452 whole entry, looked up)": "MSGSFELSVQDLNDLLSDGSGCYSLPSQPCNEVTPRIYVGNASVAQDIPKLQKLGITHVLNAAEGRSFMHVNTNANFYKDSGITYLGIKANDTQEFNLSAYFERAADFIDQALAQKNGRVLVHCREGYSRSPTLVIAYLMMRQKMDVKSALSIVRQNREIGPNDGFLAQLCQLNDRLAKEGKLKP", "assay": "NVS_ENZ_hDUSP3: NovaScreen (NVS) Enzymatic Assay for human Dual Specificity Protein Phosphatase 3 (DUSP3) (AID 2283152)", "summary_of_the_method": "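Cell-free fluorescence-intensity enzyme activity assay with recombinant protein and substrate; loss of signal fitted relative to DMSO baseline. Primary screen in duplicate at 25 uM, actives then run in concentration series; measured 0 h after dosing.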"}, "[6]": {"target": "human Elastase, ELANE (gene 1991) (UniProt P08246)", "sequence (P08246 whole entry, looked up)": "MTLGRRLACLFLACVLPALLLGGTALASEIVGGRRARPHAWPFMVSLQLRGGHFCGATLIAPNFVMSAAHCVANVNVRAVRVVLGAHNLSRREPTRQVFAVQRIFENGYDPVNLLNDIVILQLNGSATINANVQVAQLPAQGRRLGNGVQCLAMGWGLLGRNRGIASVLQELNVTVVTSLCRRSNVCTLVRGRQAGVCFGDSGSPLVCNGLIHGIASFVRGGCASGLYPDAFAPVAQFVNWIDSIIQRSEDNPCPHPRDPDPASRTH", "assay": "NVS_ENZ_hElastase: NovaScreen (NVS) Enzymatic Assay for human Elastase (AID 2283153)", "summary_of_the_method": "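Concentration-response to 50 uM max, run singly for chemicals passing a threshold (e.g., 30% inhibition) in a duplicate 25 uM single-point screen. Neutrophil-derived human elastase, absorbance read-out of enzyme activity at 1.5 h; DMSO baseline.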"}, "[7]": {"target": "human Insulin Receptor (InsR), INSR (gene 3643) (UniProt P06213)", "assay": "NVS_ENZ_hInsR: NovaScreen (NVS) Enzymatic Assay for human Insulin Receptor (InsR) (AID 2283168)", "summary_of_the_method": "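Cell-free enzyme assay read 1 h post-dose by fluorescence after substrate/product mobility-shift separation. Duplicate 25 uM primary screen, then singleton concentration-response up to 50 uM for compounds passing threshold; loss of signal vs DMSO.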"}, "[8]": {"target": "human Ephrin type-A Receptor 1 (EphA1), EPHA1 (gene 2041) (UniProt P21709)", "sequence (P21709 whole entry, looked up)": "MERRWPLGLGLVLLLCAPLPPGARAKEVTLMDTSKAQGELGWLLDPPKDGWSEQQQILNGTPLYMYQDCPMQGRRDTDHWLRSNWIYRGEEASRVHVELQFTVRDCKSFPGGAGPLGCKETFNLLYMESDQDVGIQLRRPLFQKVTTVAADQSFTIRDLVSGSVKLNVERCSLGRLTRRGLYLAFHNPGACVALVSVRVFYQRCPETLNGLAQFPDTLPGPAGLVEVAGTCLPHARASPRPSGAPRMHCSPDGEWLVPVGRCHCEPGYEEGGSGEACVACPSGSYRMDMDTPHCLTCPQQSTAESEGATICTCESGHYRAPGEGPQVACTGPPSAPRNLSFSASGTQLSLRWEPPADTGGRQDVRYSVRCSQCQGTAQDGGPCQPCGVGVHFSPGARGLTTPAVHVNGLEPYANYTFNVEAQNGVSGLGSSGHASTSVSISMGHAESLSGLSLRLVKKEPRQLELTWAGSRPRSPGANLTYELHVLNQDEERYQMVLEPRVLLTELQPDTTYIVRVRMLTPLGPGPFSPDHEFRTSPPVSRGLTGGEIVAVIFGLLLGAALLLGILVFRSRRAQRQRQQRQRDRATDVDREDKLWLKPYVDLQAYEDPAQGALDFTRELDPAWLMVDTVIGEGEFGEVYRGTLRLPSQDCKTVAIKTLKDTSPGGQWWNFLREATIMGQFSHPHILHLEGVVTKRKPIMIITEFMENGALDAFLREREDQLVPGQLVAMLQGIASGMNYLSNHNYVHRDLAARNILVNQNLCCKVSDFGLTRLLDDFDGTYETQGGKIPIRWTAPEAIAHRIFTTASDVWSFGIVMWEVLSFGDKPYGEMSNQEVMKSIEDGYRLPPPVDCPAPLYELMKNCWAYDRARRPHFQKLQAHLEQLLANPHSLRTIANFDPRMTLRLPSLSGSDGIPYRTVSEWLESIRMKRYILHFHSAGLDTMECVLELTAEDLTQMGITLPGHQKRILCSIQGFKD", "assay": "NVS_ENZ_hEphA1: NovaScreen (NVS) Enzymatic Assay for human Ephrin type-A Receptor 1 (EphA1) (AID 2283158)", "summary_of_the_method": "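Fluorescent substrate conversion, resolved by mobility-shift separation, measured 1 hour post-dosing using recombinant enzyme; signal loss relative to DMSO baseline. Single-concentration duplicates at 25 uM preceded singleton concentration series topping at 50 uM.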"}, "[9]": {"target": "Histone deacetylase 3 (Homo sapiens) (UniProt O15379)", "sequence (O15379 whole entry, looked up)": "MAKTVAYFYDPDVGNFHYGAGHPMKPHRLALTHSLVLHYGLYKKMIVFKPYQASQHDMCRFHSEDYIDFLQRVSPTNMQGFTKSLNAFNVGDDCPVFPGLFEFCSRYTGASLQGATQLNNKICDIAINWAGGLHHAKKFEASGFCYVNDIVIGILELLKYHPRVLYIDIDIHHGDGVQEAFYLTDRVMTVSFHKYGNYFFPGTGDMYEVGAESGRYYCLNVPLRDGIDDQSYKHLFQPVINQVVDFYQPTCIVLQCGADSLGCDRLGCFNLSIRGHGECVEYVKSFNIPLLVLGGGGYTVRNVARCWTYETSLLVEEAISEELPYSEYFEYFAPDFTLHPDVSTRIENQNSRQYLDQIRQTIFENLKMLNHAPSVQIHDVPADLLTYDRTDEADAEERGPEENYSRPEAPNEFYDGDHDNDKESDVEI", "assay": "NVS_ENZ_hHDAC3: NovaScreen (NVS) Enzymatic Assay for human Histone Deacetylase 3 (HDAC3) (AID 2283163)", "procedure": "NVS_ENZ_hHDAC3 is a biochemical, single-readout assay that uses extracted gene-proteins in a cell-free assay. Measurements were taken 1 hour after chemical dosing in a 384-well plate.NVS_ENZ_hHDAC3 is one of one assay component(s) measured or calculated from the NVS_ENZ_hHDAC3 assay. It is designed to make measurements of enzyme activity, a form of enzyme reporter, as detected with fluorescence intensity signals by Fluorescence and electrophoretic mobility shift technology.Data from the assay component NVS_ENZ_hHDAC3 was analyzed into 1 assay endpoint. This assay endpoint, NVS_ENZ_hHDAC3, was analyzed in the positive analysis fitting direction relative to DMSO as the negative control and baseline of activity. Using a type of enzyme reporter, loss-of-signal activity can be used to understand changes in the enzymatic activity as they relate to the gene HDAC3. Furthermore, this assay endpoint can be referred to as a primary readout, because this assay has produced multiple assay endpoints where this one serves a enzymatic activity function. To generalize the intended target to other relatable targets, this assay endpoint is annotated to the hydrolase intended target family, where the subfamily is histone deacetylase.\nBinding assays used specific radioligands (tritiated, iodinated) with non-radioactive competitive displacement ligands in agonist or antagonist protocols (as indicated) and various reference compounds and inhibitors to titrate specific binding to receptors and transporters. Most enzyme assays (CYPs, kinases, phosphatases, proteases, HDACs) used recombinant protein and specific substrates (fluorescence mostly, some colorimetric and radioactive) and inhibitors, followed by a biochemical separation of substrate and product. All assays for the biochemical HTS were initially run in duplicate at a single concentration (10 uM for CYP450 assays and 25 uM for all others). […]"}, "[10]": {"target": "human LYN Proto-Oncogene, Src family Tyrosine Kinase (LynA), LYN (gene 4067) (UniProt P07948)", "sequence (P07948 whole entry, looked up)": "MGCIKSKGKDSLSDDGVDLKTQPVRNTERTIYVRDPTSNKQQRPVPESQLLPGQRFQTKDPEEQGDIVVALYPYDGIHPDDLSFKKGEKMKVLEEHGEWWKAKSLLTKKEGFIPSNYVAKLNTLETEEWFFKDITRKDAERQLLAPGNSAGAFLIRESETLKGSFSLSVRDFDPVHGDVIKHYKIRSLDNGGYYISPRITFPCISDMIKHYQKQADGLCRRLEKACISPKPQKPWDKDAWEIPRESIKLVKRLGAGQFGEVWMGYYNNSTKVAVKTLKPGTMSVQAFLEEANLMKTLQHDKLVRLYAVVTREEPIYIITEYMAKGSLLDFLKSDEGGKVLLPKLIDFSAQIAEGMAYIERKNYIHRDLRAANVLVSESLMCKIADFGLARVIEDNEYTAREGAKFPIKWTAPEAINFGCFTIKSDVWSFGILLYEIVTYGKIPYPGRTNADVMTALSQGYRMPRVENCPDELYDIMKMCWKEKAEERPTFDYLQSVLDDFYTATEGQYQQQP", "assay": "NVS_ENZ_hLynA: NovaScreen (NVS) Enzymatic Assay for human LYN Proto-Oncogene, Src family Tyrosine Kinase (LynA) (AID 2283173)", "summary_of_the_method": "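Recombinant kinase with fluorescent substrate; product separated from substrate by electrophoretic mobility shift and read 1 h after dosing. Duplicate screen at 25 uM, then concentration-response up to 50 uM; activity scored as signal loss against DMSO.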"}}, "note": "Inconclusive results are not listed. The source made the active and inactive calls. How the source made its calls: active means hit-call score of the fitted dose curve at least 0.9, where 1 is the maximum; inconclusive means response in the unintended direction; inactive means score below 0.9.", "data": [{"smiles": "CN(C)CCCN(C)CCCN(C)C", "values": [{"measurement": "AC50", "setting": "[1]", "result": "31.8 µM (active)"}]}, {"smiles": "Cc1cc(SC2=C(O)C[C@@](CCc3ccc(N)cc3)(C(C)C)OC2=O)c(C(C)(C)C)cc1CO", "values": [{"measurement": "AC50", "setting": "[1]", "result": "7.01 µM (active)"}]}, {"smiles": "Cc1ccc(-c2cc(C(F)(F)F)nn2-c2ccc(S(N)(=O)=O)cc2)cc1", "values": [{"measurement": "outcome", "setting": "[1]", "result": "inactive"}]}, {"smiles": "O=C(O)CC(O)(CC(=O)O)C(=O)O", "values": [{"measurement": "outcome", "setting": "[2]", "result": "inactive"}, {"measurement": "outcome", "setting": "[3]", "result": "inactive"}, {"measurement": "outcome", "setting": "[4]", "result": "inactive"}]}, {"smiles": "CCCCCCCCCCCCCCOS(=O)(=O)O", "values": [{"measurement": "AC50", "setting": "[2]", "result": "9.44 µM (active)"}, {"measurement": "AC50", "setting": "[5]", "result": "8.15 µM (active)"}, {"measurement": "AC50", "setting": "[6]", "result": "25.4 µM (active)"}]}, {"smiles": "CC(N)=O", "values": [{"measurement": "outcome", "setting": "[7]", "result": "inactive"}]}, {"smiles": "CCCCc1nc2cccnc2n1Cc1ccc(-c2ccccc2-c2nnn[nH]2)cc1", "values": [{"measurement": "outcome", "setting": "[8]", "result": "inactive"}, {"measurement": "AC50", "setting": "[9]", "result": "17.2 µM (active)"}]}, {"smiles": "Cn1cnc2c1c(=O)[nH]c(=O)n2C", "values": [{"measurement": "outcome", "setting": "[1]", "result": "inactive"}]}, {"smiles": "O=C1c2c(O)cccc2Cc2cccc(O)c21", "values": [{"measurement": "AC50", "setting": "[6]", "result": "4.55 µM (active)"}, {"measurement": "outcome", "setting": "[9]", "result": "inactive"}]}, {"smiles": "CCCCCCCCCC[N+](C)(C)[O-]", "values": [{"measurement": "outcome", "setting": "[8]", "result": "inactive"}]}, {"smiles": "CCCCCCCCCCCCCCCCO", "values": [{"measurement": "outcome", "setting": "[4]", "result": "inactive"}]}, {"smiles": "CSc1ccc(Oc2ccc(S(N)(=O)=O)cc2CN(C)C)cc1C", "values": [{"measurement": "AC50", "setting": "[1]", "result": "0.108 µM (active)"}]}, {"smiles": "O=C(N[C@@H](c1ccccc1)[C@@H]1CCCCN1)c1cccc(C(F)(F)F)c1Cl", "values": [{"measurement": "outcome", "setting": "[2]", "result": "inactive"}, {"measurement": "AC50", "setting": "[1]", "result": "20.8 µM (active)"}, {"measurement": "outcome", "setting": "[10]", "result": "inactive"}]}, {"smiles": "Cc1c(C)c2c(c(C)c1O)CCC(C)(COc1ccc(CC3SC(=O)NC3=O)cc1)O2", "note": "(centres undefined)", "values": [{"measurement": "outcome", "setting": "[5]", "result": "inactive"}, {"measurement": "outcome", "setting": "[1]", "result": "inactive"}]}, {"smiles": "Cc1cc(Cc2ccc(N)c(C)c2)ccc1N", "values": [{"measurement": "outcome", "setting": "[6]", "result": "inactive"}]}, {"smiles": "O=C(NS(=O)(=O)/C=C/c1cccs1)c1ccc(F)cc1Br", "values": [{"measurement": "outcome", "setting": "[8]", "result": "inactive"}]}, {"smiles": "CN(C)CCCN1c2ccccc2Sc2ccc(Cl)cc21", "values": [{"measurement": "AC50", "setting": "[5]", "result": "10.7 µM (active)"}, {"measurement": "AC50", "setting": "[1]", "result": "7.76 µM (active)"}, {"measurement": "outcome", "setting": "[8]", "result": "inactive"}]}, {"smiles": "CC(C)(O)c1ccc(CNC(=O)c2cccnc2Oc2ccc(F)cc2)cc1", "values": [{"measurement": "outcome", "setting": "[6]", "result": "inactive"}]}]}
